# Measurements as given in PubChem BioAssay (NCI).
# The panel holds about 83,000 compounds, 20% with a hit somewhere; the sample as a whole holds those more often.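 A percent growth of 40 corresponds to 60% growth inhibition; 0 means no net growth; -100 means all cells died. Active threshold: below 10.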 Unmarked numbers belong to inactive results. Calls of active or inactive are those of the source.
# What was measured:
# Assay in all cases: NCI-60 one-dose screen, 48 h (100 = growth as untreated, 0 = no growth, -100 = all killed)
# Settings in all cases: 10 µM unless noted
# T-47D breast = tested on: T-47D breast
# BT-549 breast = tested on: BT-549 breast
# MDA-MB-435 melanoma = tested on: MDA-MB-435 melanoma
# SW-620 colon = tested on: SW-620 colon
# MCF7 breast = tested on: MCF7 breast
# HCT-116 colon = tested on: HCT-116 colon
# HCC-2998 colon = tested on: HCC-2998 colon
# KM12 colon = tested on: KM12 colon
SMILES,growth (T-47D breast),growth (BT-549 breast),growth (MDA-MB-435 melanoma),growth (SW-620 colon),growth (MCF7 breast),growth (HCT-116 colon),growth (HCC-2998 colon),growth (KM12 colon)
Cc1cc(NS(=O)(=O)c2ccc(-c3cnc(C4CC4)o3)cc2)ccc1Cl,32.4%,28.8%,0.57% (active),21.7%,11.1%,13.3%,25.1%,27%
COc1ccc(-n2nc(C)c3c(Nc4ccc(NC(=O)Nc5ccc(Cl)c(C(F)(F)F)c5)cc4)ncnc32)cc1,1.89% (active),17.2%,-9.88% (active),14.3%,1.4% (active),7.03% (active),15.6%,6.08% (active)
Cc1nn(-c2cc(=O)[nH]c3ccc(Cl)cc23)c(N)c1C#N,97.1%,111%,103%,98.7%,92.3%,101%,102%,104%
Cc1nc2c3c(-c4ccccc4)c(-c4ccccc4)oc3ncn2n1,70%,101%,100%,96.9%,101%,88.5%,96.2%,99.3%
COc1cccc(Nc2nc(SC)nc(-c3cccc([N+](=O)[O-])c3)c2C#N)c1,62.4%,96.1%,80.9%,75%,72.9%,28.2%,95.3%,98.4%
CC1=CC(=NN=c2cc(C)n([O-])c(C)c2)C=C(C)[N+]1=O,43.9%,75.1%,85.9%,101%,19.3%,83.1%,63.2%,95.3%
Cc1nn(-c2ccc(F)cc2)c2ncnc(Oc3ccc(NC(=O)Nc4ccc(Cl)c(C(F)(F)F)c4)cc3)c12,94.6%,111%,104%,100%,96.2%,102%,99.2%,108%
C=CC(=O)Nc1cccc(-c2nc(SC)nc(Nc3ccccc3OC)c2C#N)c1,3.01% (active),57.1%,18.7%,17.2%,2.55% (active),2.91% (active),81.3%,82.8%
COc1ccccc1Nc1nc(-c2cc3cccc(C(F)(F)F)c3oc2=O)cs1,68.9%,41.9%,-44.8% (active),24%,15.7%,2.41% (active),–,3.87% (active)
N#Cc1c(-c2ccc(Cl)cc2)nc(N=Nc2c(O)[nH]c3ccc(Cl)cc23)nc1N1CCOCC1,99.8%,92.1%,97.5%,91.8%,97.9%,93.2%,96.3%,101%
CN1CCN(c2ccc3nc(-c4ccc(OCCCCN5CCN(CCCCN6C(=O)c7cccc8cccc(c78)C6=O)CC5)cc4)[nH]c3c2)CC1,36.1%,47%,65.9%,84.2%,68.5%,45.9%,–,86.8%
O=C(N/N=C/c1ccccc1O)c1ccccc1Nc1ccnc(C(F)(F)F)c1,19.4%,30.1%,32.4%,35%,8.24% (active),14.4%,–,32.4%
Cc1nc(Nc2ccc(F)c(Cl)c2)sc1C(=O)O,6.86% (active),-0.289% (active),20.4%,24.8%,11.9%,8.02% (active),–,-3.33% (active)
C=C1C(=O)O[C@H]2[C@H]1CC/C(COC(=O)NCCc1ccc(OC)c(OC)c1)=C\CC[C@@]1(C)O[C@@H]21,33.2%,64.3%,58.3%,18.9%,34.8%,5.66% (active),–,84.4%
O=C(Cc1ccc(/C=C/C(=O)c2ncc[nH]2)cc1)Nc1ccccc1,39.9%,54.2%,57.3%,14.2%,9.95% (active),44.2%,–,12.8%
COc1cc2c(cc1-c1c(C)noc1C)ncc1nc(C3CCCCC3)n([C@H](C)COC(F)F)c12,32.8%,58.7%,34.1%,58.7%,18.3%,28.4%,43.7%,46.3%
O=C(NCCN1CCOCC1)Nc1ccc(-c2cc3c(Nc4ccc(Oc5cccc(C(F)(F)F)c5)c(Cl)c4)ncnc3s2)cc1,-1.15% (active),40%,1.05% (active),-46.8% (active),-2.16% (active),-13% (active),5.37% (active),-65% (active)

SMILES,growth (T-47D breast),growth (BT-549 breast),growth (MDA-MB-435 melanoma),growth (SW-620 colon),growth (MCF7 breast),growth (HCT-116 colon),growth (HCC-2998 colon),growth (KM12 colon)
COc1ccc(CN2c3ccccc3Oc3ccccc32)cc1F,58.1%,70.1%,-0.932% (active),33.6%,42.7%,31.1%,–,40.7%
O=C1c2cccc3cccc(c23)C(=O)N1CCCCN1CCN(CCCCOc2ccc(-c3nc4ccc(N5CCOCC5)cc4[nH]3)cc2)CC1,77.2%,91.7%,88.3%,95.1%,74.1%,69.1%,–,92.1%
Fc1ccc2[nH]cc(SSc3c[nH]c4ccc(F)cc34)c2c1,27.5%,39.6%,46.2%,91.2%,32.2%,25.3%,–,24.3%
COc1cc(/C=C/C(=O)c2c(C)oc3nc[nH]c(=O)c23)cc(OC)c1OC,58.9%,72.6%,74.4%,77.5%,47.9%,61.3%,112%,96.9%
CC/C=C\C/C=C\C[C@H]1C/C=C2/C(=O)C=C[C@@H]2C/C=C\CCC(=O)O1,23.4%,-3.33% (active),0.314% (active),8.89% (active),26.1%,-48.7% (active),–,-27.8% (active)
CCN(CC)CCCCNc1c2ccc(Cl)cc2nc2ccc(OC)cc12,-16.9% (active),-29.5% (active),-89.2% (active),-24.8% (active),-30% (active),-39.5% (active),–,-6.4% (active)
O=C1/C(=C/c2cn(-c3ccccc3)nc2-c2ccccc2)SC(=S)N1CCc1ccccc1,96.5%,109%,97.6%,100%,95.3%,102%,–,100%
CC/C=C\C[C@H](O)C/C=C1/C(=O)C=C[C@@]1(C)C/C=C\CCCC(=O)OC,98.2%,104%,106%,114%,92.8%,94%,–,102%
COc1cccc(NC(=O)c2sc3nc(C)c(C(C)=O)cc3c2N)c1,54%,53.7%,-41.1% (active),39.3%,30.1%,37.8%,–,37.8%
COc1ccc(C(=O)COc2ccc(/C=C3\COc4ccc(OC)cc4C3=O)cc2)cc1,84.9%,77.6%,77.1%,80.2%,34.2%,64%,–,68.4%
COc1ccc2c(c1)C(=O)/C(=C/c1ccccn1)CC2,54.2%,96.4%,57.4%,57.5%,15.1%,26.3%,–,-10% (active)
COc1ccc2c(c1)CC/C(=C\c1cncc(Br)c1)C2=O,66.1%,95.7%,82.7%,42.6%,39.3%,65.8%,–,63.7%
O=c1c2c3c(sc2nc(N/N=C/c2cn(-c4ccccc4)nc2-c2ccc(Cl)cc2)n1Cc1ccccc1)CCCC3,105%,92.1%,93.4%,107%,104%,90.3%,–,103%
NC(=NCCCOc1ccc(Cl)cc1)Nc1ccc(Cl)cc1,8.01% (active),59.6%,11.1%,33.5%,10.1%,7.02% (active),–,41.3%
COc1cccc(-c2nc(SCC(=O)Nc3ccc(C(=O)/C=C/c4ccc(OC)c(OC)c4)cc3)[nH]c(=O)c2C#N)c1,78.1%,85.4%,92.3%,112%,82.4%,77.7%,–,81.5%
CCCc1cc(=O)n2c(C(=O)Nc3ccc(F)cc3)c(C(=O)Nc3ccc(F)cc3)sc2n1,97.1% [30 µM],78.4% [30 µM],83% [30 µM],82.9% [30 µM],62.6% [30 µM],38.1% [30 µM],–,84.9% [30 µM]
